# PubChem BioAssay (Tox21)
# Inconclusive results are not listed. A number with no mark means an inactive call. Activity calls are given as the source filed them. Calls come from the whole dose curve.
# Biological target: Muscarinic acetylcholine receptor M1 (Homo sapiens) (UniProt P11229)
# Assay: Cholinergic receptor muscarinic 1 (CHRM1) small molecule antagonists, cell-based qHTS assay (AID 1963588); note: nearly all actives have a fitted effect of over 40% in size
# Conditions: CHRM1-CHO antagonist mode, calcium flux fluorescence; series mostly up to 61.5 µM; activity, negative = inhibition: at the top concentration
# Text: National Center for Advancing Translational Sciences [NCATS]
# Division of Preclinical Innovation [DPI]
# U.S. Environmental Protection Agency [EPA]
# National Institutes of Environmental Health Sciences [NIEHS]
# National Toxicology Program [NTP]
# U.S. Food and Drug Administration [FDA]
# The CHRM1 is a muscarinic receptor. This receptor plays a crucial role in learning and memory processes and has long been identified as a promising therapeutic target for the improvement of cognitive decline in Alzheimer's disease (AD). The CHRM1-CHO cell line stably expressing human muscarinic acetylcholine receptor M1 (CHRM1) can be used for screening agonists and antagonists of interactions between CHRM1 and its ligands. The CHRM1-CHO Calcium Flux Assay is a homogeneous fluorescence-based assay for detecting the intracellular calcium level using FDSS kinetic plate reader system.
# Tox21 Assay Protocol Summary:
# CHRM1-CHO cells were dispensed at 1000 cells/3uL/well in 1536-well black-clear bottom plates using a Multidrop Dispenser. After the assay plates were incubated at a 37 C/5% CO2 incubator for 18 h, 3 uL of Dye Loading Buffer was transferred to the assay plate by a Flying Reagent Dispenser. The assay plates were incubated at 37 C for 1h. For antagonist mode, 23 nL of compounds dissolved in DMSO, positive controls or DMSO only was transferred to the assay plate by a pin tool. After 5 min incubation at room temperature, 1.5 uL of acetylcholine at 50nM was added to each well. The fluorescence intensity in the plates was measured using FDSS 7000EX kinetic plate reader for 3 min at 1 sec intervals. Each test compound was measured at 15 concentrations in three independent runs.
# % is set by controls: 0 for no effect and ±100 for the full control effect; potency is the fitted concentration of half-maximal effect.
# Sequence of Muscarinic acetylcholine receptor M1 (Homo sapiens) (P11229 whole entry, looked up): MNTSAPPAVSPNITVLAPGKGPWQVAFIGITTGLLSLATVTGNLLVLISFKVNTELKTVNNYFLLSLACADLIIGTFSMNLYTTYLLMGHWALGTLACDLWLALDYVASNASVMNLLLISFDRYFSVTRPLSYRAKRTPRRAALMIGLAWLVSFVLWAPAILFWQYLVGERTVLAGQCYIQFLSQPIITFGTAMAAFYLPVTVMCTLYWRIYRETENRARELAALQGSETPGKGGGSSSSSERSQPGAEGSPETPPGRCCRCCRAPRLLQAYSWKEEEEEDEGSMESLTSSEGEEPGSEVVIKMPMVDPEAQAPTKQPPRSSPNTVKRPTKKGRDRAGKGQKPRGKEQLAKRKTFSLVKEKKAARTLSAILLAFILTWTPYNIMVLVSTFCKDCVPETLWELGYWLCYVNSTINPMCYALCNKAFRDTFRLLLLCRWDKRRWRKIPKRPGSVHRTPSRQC
Structure (SMILES),"activity, negative = inhibition",Potency
O=[N+]([O-])c1cc[n+]([O-])cc1,12.8%,–
O=P(c1ccccc1)(c1ccccc1)c1ccccc1,-17.4%,–
Cc1ccc(-c2ncc(Cl)cc2-c2ccc(S(C)(=O)=O)cc2)cn1,2.94% [at 28.3 µM],–
CC(C)COC(=O)C(C)C,-4.33%,–
CCC[Si](OC)(OC)OC,9.51%,–
CC(C)(C)C1CCCCC1=O (stereo not given),-7.06%,–
O=C1c2ccccc2C(=O)N1CCc1noc(-c2ccc(CN3CCCCCC3)s2)n1,–,273 nM (active)
c1ccc(Sc2ccccc2)cc1,2.53%,–
O=[N+]([O-])c1ccc(Nc2ccc(Nc3ccccc3)c(S(=O)(=O)O)c2)c([N+](=O)[O-])c1,4.09%,–
O=C(O)CCc1nc2ccccc2[nH]1,8.1% [at 28.3 µM],–
NC(N)=NS(=O)(=O)c1ccc(N)cc1,4.15% [at 28.3 µM],–
C=Cc1ccc(C(C)(C)C)cc1,3.43%,–
C=CC(C)(CCC=C(C)C)OC(=O)CC(C)C (stereo not given),2.23%,–
COC(=O)[C@@H](N)Cc1ccc(O)c(O)c1,-25.3% [at 28.3 µM],–
CC(C)(C)C(=O)c1ccccc1,0.792%,–
C=C(C)CS(=O)(=O)O,10.6%,–
CCCCOc1ccc(N)cc1,4.65%,–
CCN[C@H]1C[C@H](C)S(=O)(=O)c2sc(S(N)(=O)=O)cc21,5.59% [at 28.3 µM],–
CN(C)c1ccc(N=NS(=O)(=O)O)cc1,87.3%,–
O=Cc1cc(O)ccc1Br,-3.44%,–

Structure (SMILES),"activity, negative = inhibition",Potency
OCc1c[nH]c2ccccc12,1.71%,–
Cc1cc2c(cc1C(F)(F)F)N(C(=O)Nc1ccc(Oc3cccnc3C)nc1)CC2,-16%,–
CCCCCSCCCCC,3.46%,–
[O-][n+]1ccccc1SSc1cccc[n+]1[O-],9.35% [at 12.6 µM],–
C[n+]1c2cc(N)ccc2cc2ccc(N)cc21 (tested in a mixture with another compound),19% [at 28.3 µM],–
c1ccc2c(c1)CCCC2C1=NCCN1 (stereo not given),17.4% [at 28.3 µM],–
C/C(CC(C)C)=N\O,-9.67%,–
NNc1nc(-c2ccccc2)cs1,-10.1%,–
CCN1CCN(C(=O)N[C@@H](C(=O)N[C@@H]2C(=O)N3C(C(=O)O)=C(CSc4nnnn4C)CS[C@H]23)c2ccc(O)cc2)C(=O)C1=O,-3.91% [at 28.3 µM],–
CCCCCCCCCCOC(=O)c1ccccc1C(=O)OCCCCCCCC,-9.04%,–
CCCCNCCCC,-26.9%,–
CC1(C)CC(O)CC(C)(C)N1[O],5.15%,–
O=C1C=CC(=O)N1,17.4%,–
O=C(c1ccccc1)c1ccc(O)cc1,0.619%,–
CCOc1ccc(N=Nc2ccc(/C=C/c3ccc(N=Nc4ccc(OCC)cc4)cc3S(=O)(=O)O)c(S(=O)(=O)O)c2)cc1,5.91%,–
CC(=O)OCC=C(C)C,18.3% [at 28.3 µM],–
C[C@@H]1C[C@H]2[C@@H]3CCC4=CC(=O)C=C[C@]4(C)[C@@]3(F)[C@@H](O)C[C@]2(C)[C@@]1(O)C(=O)COC(=O)c1ccncc1,5.53% [at 28.3 µM],–
CCCCOCCOCCOCCOCCO,1.32%,–
CC(CN(C)C)CN1c2ccccc2CCc2ccccc21 (stereo not given),-19.6% [at 28.3 µM],–
O=C(O)Cc1cc(I)c(Oc2ccc(O)c(I)c2)c(I)c1,83.9%,–
